# Measurements published in the supplement of paper PMC8728848.
# Shown is part of a subset that was picked to be rich in the strongest signals.
# Columns and labels:
# Assay in all cases: glycan array binding signal (z-score within array); higher = stronger binding
# Conditions in all cases: glycan notation: IUPAC condensed, linker removed
# [1] = target: GlcNAc(a1-4)Gal(b1-4)GlcNAc(b1-3)Gal(b1-4)GlcNAc
# Outline: (§1)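 Columns mapping to the same glycan were averaged after glycan names were converted to IUPAC-condensed notation. The data come from 3228 arrays in the Consortium for Functional Glycomics database, limited to those with an available protein sequence. Binding is reported as a within-array Z-score averaged across arrays of one protein sequence and across linkers.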
# GlcNAc(b1-3)Fuc = target: GlcNAc(b1-3)Fuc
# Outline: as §1
# [2] = target: GlcNAc(b1-3)Gal(b1-4)GlcNAc(b1-3)Gal(b1-4)GlcNAc(b1-2)Man(a1-3)[GlcNAc(b1-3)Gal(b1-4)GlcNAc(b1-3)Gal(b1-4)GlcNAc(b1-2)Man(a1-6)]Man(b1-4)GlcNAc(b1-4)GlcNAc
# Outline: as §1
# [3] = target: GlcNAc(b1-3)Gal(b1-4)GlcNAc(b1-6)[Gal(b1-3)]GalNAc
# Outline: as §1
# GlcNAc(b1-3)GalNAc = target: GlcNAc(b1-3)GalNAc
# Outline: as §1
# Man(a1-3)[Man(a1-6)]Man = target: Man(a1-3)[Man(a1-6)]Man
# Outline: as §1
# [4] = target: Neu5Ac(a2-3)Gal(b1-3)GalNAc(b1-4)[Neu5Ac(a2-3)]Gal(b1-4)Glc
# Outline: as §1
# [5] = target: Neu5Ac(a2-3)Gal(b1-3)[Fuc(a1-4)]GlcNAc(b1-3)Gal(b1-4)[Fuc(a1-3)]GlcNAc
# Outline: as §1
# [6] = target: Neu5Ac(a2-3)Gal(b1-3)[Neu5Ac(a2-3)Gal(b1-4)]GlcNAc
# Outline: as §1
# [7] = target: Neu5Ac(a2-3)Gal(b1-3)]Neu5Ac(a2-3)Gal(b1-4)]GlcNAc
# Outline: as §1
# [8] = target: Neu5Ac(a2-3)Gal(b1-4)GlcNAc(b1-2)Man(a1-3)[GlcNAc(b1-2)Man(b1-4)GlcNAc(b1-2)Man(a1-6)]Man(b1-4)GlcNAc(b1-4)GlcNAc
# Outline: as §1
# [9] = target: Neu5Ac(a2-3)Gal(b1-4)GlcNAc(b1-2)Man(a1-3)[Neu5Ac(a2-3)Gal(b1-4)GlcNAc(b1-2)Man(a1-6)]Man(b1-4)GlcNAc(b1-4)GlcNAc
# Outline: as §1
# [10] = target: Neu5Ac(a2-3)Gal(b1-4)GlcNAc(b1-2)Man(a1-3)[Neu5Ac(a2-3)Gal(b1-4)GlcNAc(b1-2)Man(a1-6)]Man(b1-4)GlcNAc(b1-4)[Fuc(a1-6)]GlcNAc
# Outline: as §1
# [11] = target: Neu5Ac(a2-3)Gal(b1-4)GlcNAc(b1-2)[Neu5Ac(a2-3)Gal(b1-4)GlcNAc(b1-4)]Man(a1-3)[GlcNAc(b1-4)][Neu5Ac(a2-3)Gal(b1-4)GlcNAc(b1-2)[Neu5Ac(a2-3)Gal(b1-4)GlcNAc(b1-6)]Man(a1-6)]Man(b1-4)GlcNAc(b1-4)GlcNAc
# Outline: as §1
# [12] = target: Neu5Ac(a2-3)Gal(b1-4)GlcNAc(b1-2)[Neu5Ac(a2-3)Gal(b1-4)GlcNAc(b1-4)]Man(a1-3)[GlcNAc(b1-4)][Neu5Ac(a2-3)Gal(b1-4)GlcNAc(b1-4)Man(a1-6)]Man(b1-4)GlcNAc(b1-4)GlcNAc
# Outline: as §1
# [13] = target: Neu5Ac(a2-3)Gal(b1-4)GlcNAc(b1-2)[Neu5Ac(a2-3)Gal(b1-4)GlcNAc(b1-6)]Man(a1-6)[Neu5Ac(a2-3)Gal(b1-4)GlcNAc(b1-2)Man(a1-3)][GlcNAc(b1-4)]Man(b1-4)GlcNAc(b1-4)GlcNAc
# Outline: as §1
# [14] = target: Neu5Ac(a2-3)Gal(b1-4)GlcNAc(b1-6)[Neu5Ac(a2-3)Gal(b1-3)]GalNAc
# Outline: as §1
# [15] = target: Neu5Ac(a2-3)Gal(b1-4)[Fuc(a1-3)]GlcNAc(b1-3)Gal
# Outline: as §1
# [16] = target: Neu5Ac(a2-3)Gal(b1-4)[Fuc(a1-3)]GlcNAc(b1-3)Gal(b1-4)[Fuc(a1-3)]GlcNAc(b1-3)Gal(b1-4)[Fuc(a1-3)]GlcNAc
# Outline: as §1
# [17] = target: Neu5Ac(a2-3)Gal6S(b1-4)GlcNAc
# Outline: as §1
# [18] = target: Neu5Ac(a2-3)Gal6S(b1-4)[Fuc(a1-3)]GlcNAc
# Outline: as §1
# [19] = target: Neu5Ac(a2-6)Gal(b1-4)GlcNAc(b1-2)[Neu5Ac(a2-6)Gal(b1-4)GlcNAc(b1-4)]Man(a1-3)[GlcNAc(b1-4)][Neu5Ac(a2-6)Gal(b1-4)GlcNAc(b1-4)Man(a1-6)]Man(b1-4)GlcNAc(b1-4)GlcNAc
# Outline: as §1
# Neu5Ac(a2-6)GalNAc = target: Neu5Ac(a2-6)GalNAc
# Outline: as §1
# Neu5Gc(a2-3)Gal(b1-4)Glc = target: Neu5Gc(a2-3)Gal(b1-4)Glc
# Outline: as §1
# [20] = target: Neu5Gc(a2-3)Gal(b1-4)GlcNAc
# Outline: as §1
binder,measurement,setting,value
"Siglec-F (Mus musculus), Q920G3 (protein) MRWAWLLPLLWAGCLATDGYSLSVTGSVTVQEGLCVFVACQVQYPNSKGPVFGYWFREGANIFSGSPVATNDPQRSVLKEAQGRFYLMGKENSHNCSLDIRDAQKIDTGTYFFRLDGSVKYSFQKSMLSVLVIALTEVPNIQVTSTLVSGNSTKLLCSVPWACEQGTPPIFSWMSSALTSLGHRTTLSSELNLTPRPQDNGTNLTCQVNLPGTGVTVERTQQLSVIYAPQKMTIRVSWGDDTGTKVLQSGASLQIQEGESLSLVCMADSNPPAVLSWERPTQKPFQLSTPAELQLPRAELEDQGKYICQAQNSQGAQTASVSLSIRSLLQLLGPSCSFEGQGLHCSCSSRAWPAPSLRWRLGEGVLEGNSSNGSFTVKSSSAGQWANSSLILSMEFSSNHRLSCEAWSDNRVQRATILLVSGPKVSQAGKSETSRGTVLGAIWGAGLMALLAVCLCLIFFTVKVLRKKSALKVAATKGNHLAKNPASTINSASITSSNIALGYPIQGHLNEPGSQTQKEQPPLATVPDTQKDEPELHYASLSFQGPMPPKPQNTEAMKSVYTEIKIHKC",glycan array binding signal (z-score),[1],-0.146
same,glycan array binding signal (z-score),GlcNAc(b1-3)Fuc,-0.135
same,glycan array binding signal (z-score),[2],-0.064
same,glycan array binding signal (z-score),[3],-0.15
same,glycan array binding signal (z-score),GlcNAc(b1-3)GalNAc,-0.12
same,glycan array binding signal (z-score),Man(a1-3)[Man(a1-6)]Man,-0.113
same,glycan array binding signal (z-score),[4],3.76
same,glycan array binding signal (z-score),[5],-0.066
same,glycan array binding signal (z-score),[6],2.46
same,glycan array binding signal (z-score),[7],3.65
same,glycan array binding signal (z-score),[8],2.11
same,glycan array binding signal (z-score),[9],1.94
same,glycan array binding signal (z-score),[10],2.76
same,glycan array binding signal (z-score),[11],8.27
same,glycan array binding signal (z-score),[12],5.53
same,glycan array binding signal (z-score),[13],5.76
same,glycan array binding signal (z-score),[14],0.072
same,glycan array binding signal (z-score),[15],-0.088
same,glycan array binding signal (z-score),[16],-0.109
same,glycan array binding signal (z-score),[17],13.2
same,glycan array binding signal (z-score),[18],12.9
same,glycan array binding signal (z-score),[19],-0.097
same,glycan array binding signal (z-score),Neu5Ac(a2-6)GalNAc,-0.113
same,glycan array binding signal (z-score),Neu5Gc(a2-3)Gal(b1-4)Glc,-0.118
same,glycan array binding signal (z-score),[20],-0.126
